Screens from PubChem BioAssay.
HT1080NT lethal: kills 2HG-producing HT-1080-NT fibrosarcoma cells | HT-1080-NT fibrosarcoma viability, CellTiter-Glo ATP luminescence, 48 h | Potency, µM (doses to about 46.1 µM), for the others: at the highest dose activity, negative = less viability, hits mostly cytotoxic | actives 1.6% (n = 360,000) | AID 686970;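 further: NT is the 2HG producing partner of a matched IDH1 knockdown line; 0% = DMSO-treated cells and -100% = media-only wells without cells; nearly all actives have a fitted effect of over 55% in size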
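Viability of the 2HG-overproducing fibrosarcoma line after 48 hours of compound exposure at 37 degrees C was determined by luminescence with CellTiter-Glo, and concentration-effect curves were then fitted and categorized.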
KB-3-1 cytotox: kills parental KB-3-1 adenocarcinoma cells. KB-3-1 viability, CellTiter-Glo ATP luminescence, 72 h. Potency, µM (highest dose often 46.1 µM), most hits filed as cytotoxic. actives 1.4% (n = 400,000); further: on the % scale 0 is the no-effect control and ±100 the full control effect; nearly all actives have a fitted effect of over 60% in size
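72 h, 37 °C compound treatment of KB-3-1 parental cells; CellTiter-Glo added, 10 min, luminescence read. Data corrected against DMSO-only plates and normalized before curve fitting.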
ATXN2 expr inh: ATXN2 expression inhibition. HEK-293 ATXN2-luciferase reporter, luminescence, 24 h. Potency, µM (series often up to 57 µM), for the others: at the top dose activity change, negative = inhibition, hits mostly inhibitors. actives 0.72% (n = 360,000); further: on the % scale 0 is the no-effect control and ±100 the full control effect; nearly all actives have a fitted effect of over 55% in size
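qHTS (up to 57 uM final) was run with 24 h compound exposure of reporter cells at 37 °C. Each well was multiplexed: SteadyGlo luminescence measured ATXN2-luciferase expression after a fluorogenic Gly-Phe-AFC viability readout (25 uM final).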
KB-V1 MDR tox: kills drug-selected multidrug resistant KB-V1 cells; KB-V1 MDR cells viability, CellTiter-Glo, 72 h; Potency, µM (doses to about 46.1 µM), actives largely listed as cytotoxic; actives 3.4% (n = 400,000); further: on the % scale 0 is the no-effect control and ±100 the full control effect; nearly all actives have a fitted effect of over 60% in size
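Cells of the MDR subline KB-V1 are plated, dosed with compound at multiple concentrations, and incubated 72 h at 37 degrees C; CellTiter-Glo is then added and luminescence read after 10 min.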
HT1080 IDH1KD tx: HT-1080 IDH1 knockdown cell toxicity (counter line) | HT-1080 IDH1 knockdown viability, ATP luminescence, 48 h | Potency, µM (top dose mostly 46.1 µM), inactives show at the highest dose activity, negative = toxicity, usual class: cytotoxic | actives 2% (n = 360,000);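 further: 0% = DMSO wells and -100% = cell-free medium wells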
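Viability of IDH1-knockdown HT-1080 fibrosarcoma cells was assessed by CellTiter-Glo after 48 h at 37 °C with titrated compound; concentration-effect curves were classified by fit quality and response size.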
ATXN viability: cell viability loss in ATXN counter-screen | S2 cells (HEK-293 line with an ATXN2-luciferase reporter) viability, CellTiter-Fluor protease fluorescence, 24 h | Potency, µM (series often up to 56.7 µM), actives largely listed as cytotoxic | actives 0.49% (n = 400,000) | AID 651635; further: nearly all actives have a fitted effect of over 40% in size
Starred values were filed as active, the others as inactive; i = inactive; ? = inconclusive; · = no result shown; ! = not active in a repeat; [ ] = remark or other dose. Shown are actives, neighbours in structure and some others; about 6.2% of the full set was active somewhere. The call rests on the fitted dose curve; in most records, active means well fitted curve in the direction sought with a large enough effect; inconclusive means small, poorly fitted or top-dose-only effect, or another doubt; inactive means no such curve, though single readings can be large; an effect the other way counts as inactive or inconclusive. Potency means the concentration at half of the fitted maximal effect.

SMILES	HT1080NT lethal	KB-3-1 cytotox	ATXN2 expr inh	KB-V1 MDR tox	HT1080 IDH1KD tx	ATXN viability
CC(=O)Nc1cccc(-c2cccc3nccn23)c1	17%	i	13%	i	4%	i
CCOC(=O)Cc1csc(NC(=O)Nc2cccc(Cl)c2)n1	-12%	i	-37%	15µM*	?	?
O=C(NCc1ccco1)c1ccc2c(c1)N(Cc1ccccc1F)C(=O)c1ccccc1S2=O (stereo not drawn)	·	i	-3%	i	·	i
Cc1ccc(NS(=O)(=O)c2cc3c(cc2N2CCC2)NC(=O)CC3)cc1C	·	i	·	i	·	·
O=C(Nc1c(Cl)cc([N+](=O)[O-])cc1Cl)c1cc(Cl)cc(Cl)c1O	·	18µM*	·	?	·	·
COc1ccc(N2CCN(c3ncnc4c3cnn4-c3ccc(C)cc3C)CC2)cc1	5%	i	-10%	4.6µM*	15%	i
Cc1cccc(-n2cnc(C(=O)NNC(=S)Nc3ccc(Cl)cc3)c2)n1	-22%	13µM*	-10%[11.3 µM]	i	-23%	i
CC(=NNC(=S)N1CCC1)c1ccccn1	-24%	?	0.034µM*!	?	?	?
Cc1c(Cl)cccc1NC(=O)CCS(=O)(=O)c1ccc2c(c1)CC(=O)N2C	·	i	9%	i	·	i
COc1cc2nc(N3CCCC(O)C3)c(CNCc3ccccc3F)cc2c(OC)c1OC (stereo not drawn)	·	·	·	·	·	i
O=S(=O)(c1ccccc1)c1nnn2c1nc(NC1CCCCCC1)c1sccc12	·	i	·	i	·	·
CCOc1ccc(NC(=O)CSc2nncc(=O)n2N)cc1	-25%	i	-1%	?	-18%	i
Cc1nnc2sc(-c3csc4c3CCCC4)nn12	3%	8.2µM*	3%	7.3µM*	-3%	i
O=C(c1cc2c(s1)CCCCC2)N1CCN(c2ncccn2)CC1	7%	i	0%	16µM*	-2%	i
CCOc1ccc(S(=O)(=O)N2CCCCC2)cc1NC(=O)Cc1cccs1	-4%	i	-15%	23µM*	-3%	i
CN1CCN(c2ccc(NC(=O)c3ccc(-c4ccc(Cl)cc4)o3)cc2)CC1	5.8µM*	?	?	?	8.2µM*	·
Cc1ccc(C)c(OC(=O)CSc2nnc(CNC(=O)c3ccccc3)o2)c1	·	i	-5%	i	·	i
CCNc1nc2c(c(=O)n(C)c(=O)n2C)n1CC(O)COc1ccccc1 (stereo not drawn)	·	?	-6%	5.2µM*	·	i
CC(C)C[C@@H](CN1CCC[C@@H]1CN1C(=O)C(=O)NC[C@@H]1Cc1ccccc1)N1C[C@H](Cc2ccc(O)cc2)N(CC2CCCCC2)C(=O)C1=O	-3%	?	-2%	?	-9%	?
CC(C)N(C)c1ncnc2c1ncn2[C@H]1CN(Cc2ccc(-c3ccccc3)cc2)C[C@@H](CO)O1	23µM*	i	?	i	?	?
CCOC(=O)Cc1ccc(NS(=O)(=O)c2ccc(SC)cc2)cc1	1%	i	-4%	i	-13%	i
O=c1cc(C(F)(F)F)[nH]c2ccccc12	?	i	·	i	-26%	i
COc1ccc(NCC(=O)n2c(C)c(C)c3ccccc32)cc1	?	12µM*	-6%	?	?	·
CCOC(=O)c1cnc2c(cnn2C)c1Oc1ccc(OC)cc1	-6%	i	-4%	?	-19%	i
CCNc1ccc(Br)cc(C(=O)/C=C/c2c(Cl)cccc2Cl)c1=O	?	?	?	i	?	?
SMILES	HT1080NT lethal	KB-3-1 cytotox	ATXN2 expr inh	KB-V1 MDR tox	HT1080 IDH1KD tx	ATXN viability
CCCOc1ccc(/C=C/C(=O)Nc2ccc([N+](=O)[O-])cc2)cc1	13µM*	7.3µM*	?	26µM*	-4%	?
CC(C)(C)c1ccc(-c2nc(SCC(=O)Nc3ccccc3F)n3[nH]c(=O)cc3n2)cc1	·	i	-4%	?	·	i
COc1ccc2cc(N3CCCC3=O)ccc2c1	4%	i	14%	i	9%	?
CN(C(=S)NC(=O)Cc1ccccc1)c1ccccc1	?	i	-11%	i	18µM*	i
FC(F)(F)c1cccc(NC(=S)NC2CCCC2)c1	-20%	18µM*	2%	?	-13%	i
COc1cccc(N2CC(O)=C(c3nc4ccccc4c(=O)[nH]3)C2=N)c1	1.3µM*	4.6µM*	6%	?	?	i
CCN1C(=O)c2ccc(C(=O)NCc3ccco3)cc2C1=O	20%	i	-17%	i	15%	0.16µM*
O=C(Cc1ccc(Cl)cc1)c1c[nH]c(C(=O)NCc2cccnc2)c1	-15%	i	·	i	?	2.5µM*
Cc1nn(Cc2ccccc2)c(C)c1NC(=O)c1cccs1	3%	i	-11%	i	?	i
COc1ccccc1-c1cc(C(=O)Nc2cc(C)n(Cc3ccc(Cl)cc3)n2)no1	9%	i	?	i	-3%	·
Cc1cccc2c(C(O)c3cn(C)c4ccccc34)c[nH]c12 (stereo not drawn)	·	i	·	i	·	·
CCN(CC)C(=O)c1cc(-c2ccc(Cl)cc2)on1	·	i	16%	i	·	i
COc1ccc(C(=O)N=c2sc3c(C)ccc(OC)c3n2C)cc1OC	9%	?	·	18µM*	9%	i
O=C(NNc1ccc(F)cc1F)C1CCC1	?	i	-13%	i	4.6µM*	i
O=C(Nc1nc(-c2ccc3c(c2)OCCO3)cs1)c1ccc(S(=O)(=O)N2CCCCC2)cc1	?	?	-34%	8.2µM*	-10%	i
CCOC(=O)[C@]12CCC=C1N(Cc1ccc3c(c1)OCO3)C(=O)[C@H](CC(=O)NCc1ccccc1)C2	-13%	i	-8%	i	23µM*	i
O=C(c1cc(C(=O)NCCc2ccccc2)c(=O)n(CCc2ccccc2)c1)c1cc(Cl)ccc1O	-15%	?	-24%	2.3µM*	?	i
c1ccc(-c2nnc(-c3ccccn3)s2)nc1	-4%	?	8.9µM*	i	-6%	i
Cc1ccnc(NS(=O)(=O)c2ccc(NC(=O)c3ccc([N+](=O)[O-])s3)cc2)n1	?	15µM*	?	i	?	i
CCC(=O)N1CCc2cc(S(=O)(=O)NCCC(=O)Nc3ccc(N(CC)CC)cc3C)ccc21	·	i	2%	i	·	i
CSc1ccccc1C(=O)OCC(=O)Nc1ccc(N2CCOCC2)cc1	17%	i	3%	21µM*	13%	i
COc1ccccc1NS(=O)(=O)c1cc(NC(=O)Nc2ccc(Cl)cc2Cl)ccc1N1CCCCC1	6%	?	6%	10µM*	-19%	?
